Values joined by “and” are separate entries in the source; they are usually repeats but may differ in a detail not shown here. Equal values may be shown once. Inconclusive results are not listed. More than one record can exist for a structure, and the calls need not agree. Active and inactive are the calls of the source. Unless noted, calls come from the whole dose curve; as a rule, active = well fitted curve in the direction sought with a large enough effect; inconclusive = small, poorly fitted or top-dose-only effect, or another doubt; inactive = no such curve, though single readings can be large; an effect the other way counts as inactive or inconclusive.
Key:
[1] = qHTS assay for small molecule agonists of the antioxidant response element (ARE) signaling pathway (AID 651741; active = well fitted activation curve with a large enough effect in the signal ratio; the % refers to the signal ratio; note: potency is the fitted concentration of half-maximal effect; for activation: % of control where 0% means no effect)
In short: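 HepG2 ARE-bla cells plated at 2,000 cells/well and incubated 5 h at 37 C/5% CO2 received 23 nL compound in DMSO. After 16 h at 37 C, LiveBLAzer B/G FRET substrate was applied for 2 h at room temperature and fluorescence read.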

[2] = qHTS assay for small molecule activators of the p53 signaling pathway (AID 651743; active = well fitted activation curve with a large enough effect in the signal ratio, not every such curve was filed as active; the % refers to the signal ratio; note: series mostly up to about 92 µM; % of control where 0% means no effect); details: HCT-116 p53RE-bla, beta-lactamase FRET ratio, 16 h; activation: stronger effect = higher value
In short: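 HCT-116 p53RE-bla, 4,000 cells/well; 5 h settle; cpd/DMSO 16 h, 37 C; LiveBLAzer B/G 2 h RT; fluorescence intensity.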

[3] = qHTS assay for small molecule activators of the nuclear factor-kappa B (NF-kB) signaling pathway (AID 651749; active = well fitted activation curve with a large enough effect in the signal ratio; the % refers to the signal ratio; note: series mostly up to about 77 µM; % of control where 0% means no effect); details: NF-kB-bla ME-180 cells, beta-lactamase FRET ratio, 16 h; stronger effect = higher value
In short: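 Incubation lasted 16 hr at 37C in 5% CO2 after 23 nL compound addition to ME-180 NF-kB-bla cells. Activation appears as beta-lactamase-mediated FRET loss.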

[4] = target: Tumor necrosis factor (Homo sapiens) (UniProt P01375); assay: qHTS assay to identify small molecules that stimulate Tumor Necrosis Factor-alpha (TNF-alpha) secretion (AID 651757; active = well fitted curve in the direction sought with a large enough effect in the signal ratio; the % refers to the signal ratio; note: 0% is about no effect)
In short: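 THP-1 cells were exposed to compounds for 17 hrs at 37 C, after which secreted TNF-alpha was measured by homogeneous HTRF (TR-FRET) using cryptate- and XL665-labeled anti-TNF-alpha antibodies, read after 3 hr at room temperature.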

[5] = qHTS assay for environmental chemicals that activate the Aryl hydrocarbon Receptor (AhR) signaling pathway (AID 651777); details: 1A2-DRE human hepatoma cells, luciferase, 24 h; stronger effect = higher value; note: % of control where 0% means no effect; nearly all actives have a fitted effect of over 15% in size
In short: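 1A2-DRE human hepatoma reporter line; 1,200 cells/well; cmpd or DMSO 24 h, 37 C/5% CO2; One-Glo 30 min RT; luciferase lum.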

[6] = target: Peroxisome proliferator-activated receptor alpha (Homo sapiens) (UniProt Q07869); assay: qHTS assay for small molecule agonists of the peroxisome proliferator-activated receptor alpha (PPARalpha) signaling pathway (AID 651778); details: PathHunter PPARalpha complementation, chemiluminescence, 6 h; stronger effect = higher value; note: % of control where 0% means no effect
In short: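 Enzyme-fragment complementation assay in which ligand-bound PPARalpha translocates and forms an active enzyme that generates chemiluminescence. Cells were plated overnight, exposed to compound for 6 hr at 37 C, and then given detection reagent for 60 min at room temperature.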

[7] = target: Nuclear receptor ROR-gamma (Homo sapiens) (UniProt P51449); assay: qHTS assay for small molecule antagonists of the retinoid-related orphan receptor gamma (ROR-gamma) signaling pathway (AID 651802); note: series mostly up to about 92 µM; % is set by controls: 0 for no effect and ±100 for the full control effect; nearly all actives have a fitted effect of over 60% in size
In short: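 CHO cells carrying TET-inducible ROR-gamma and an ROR response element–luciferase reporter were exposed to compound, then induced with doxycycline. After 16hr at 37C, luminescence was read; lower signal indicates antagonism.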

[8] = qHTS assay for small molecule agonists of the antioxidant response element (ARE) signaling pathway measured by Nrf2-dependant transcriptional activity (AID 720636; active = well fitted curve in the direction sought with a large enough effect in the repeat runs; an effect the other way counts as inactive or inconclusive;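 note: HepG2 cells with an ARE-driven luciferase reporter; % of control where 0% means no effect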)
In short: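 Cells: ARE-luc HepG2 with Nrf2-responsive luciferase. Medium contained 1% dialyzed FBS. Compound exposure lasted 16 hr at 37 C and 5% CO2, followed by ONE-Glo luciferase detection.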

[9] = qHTS assay for small molecule antagonists of the retinoid-related orphan receptor gamma (ROR-gamma) signaling pathway - cell viability counter screen (AID 720652; active = well fitted curve in the direction sought with a large enough effect in the repeat runs; an effect the other way counts as inactive or inconclusive;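 note: series mostly up to about 92 µM; compound exposure lasted 16 hr before ATP read; % is set by controls: 0 for no effect and ±100 for the full control effect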)
In short: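 Counter screen in CHO cells carrying TET-inducible ROR-gamma and an ROR response element-luciferase reporter; cells plated 5 hr, compound pinned, doxycycline added, then 16 hr at 37 C. Viability read as intracellular ATP by CellTiter-Glo luminescence.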

[10] = qHTS assay for small molecule agonists of the antioxidant response element (ARE) signaling pathway measured by Nrf2-dependant transcriptional activity - cell viability counter screen (AID 720653; active = well fitted curve in the direction sought with a large enough effect in the repeat runs; an effect the other way counts as inactive or inconclusive; note: % is set by controls: 0 for no effect and ±100 for the full control effect); details: ARE-bla HepG2 viability, CellTiter-Glo ATP luminescence, 16 h; stronger effect = lower value
In short: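 ARE-bla HepG2 cells treated with compounds for 16 h at 37C; this counter screen measures viability as intracellular ATP by CellTiter-Glo luminescence after 30 min at room temperature.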

[11] = qHTS assay for small molecule disruptors of the mitochondrial membrane potential - 1 hr assay (AID 651754; calls by dose curve; note: % is set by controls: 0 for no effect and ±100 for the full control effect; nearly all actives have a fitted effect of over 35% in size)
In short: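 HepG2 cells, attached overnight at 37C, were exposed to compound or DMSO vehicle for 1 hr at 37C, 5% CO2, then stained with Mito-MPS dye for 30 min. Red aggregate versus green monomer fluorescence reports membrane potential.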

[12] = qHTS assay for small molecule disruptors of the mitochondrial membrane potential - 5 hr assay (AID 651755; calls by dose curve; note: % is set by controls: 0 for no effect and ±100 for the full control effect; nearly all actives have a fitted effect of over 40% in size)
In short: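 HepG2 cells (2,000/well), attached overnight, exposed to compound 5 hr at 37C, then Mito-MPS dye 30 min. Fluorescence read for monomers (490/535 nm) and aggregates (540/590 nm).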

[13] = qHTS assay to identify small molecules that stimulate interleukin-8 (IL-8) secretion (AID 651758; active = well fitted activation curve with a large enough effect in the signal ratio; the % refers to the signal ratio; note: 0% is about no effect)
In short: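 THP-1 cells (2000/well) exposed to compound 16 h at 37 C; secreted IL-8 then detected by HTRF with cryptate- and XL665-labelled anti-IL-8 antibody pair after 1-3 h at room temperature.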

[14] = target: Arylsulfatase A (Homo sapiens) (UniProt P15289); assay: qHTS screen for enhancers of Arylsulfatase A (ASA1): LOPAC Validation Assay (AID 720538); details: outcome: dose series up to 57.5 µM; note: 0% is about no effect
In short: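 Enhancer assay in patient-derived MLD fibroblasts carrying ASA-I179S: 48 h compound exposure at 37 C, then 14 h room-temperature pNCS turnover (0.5 mM final) in lysis buffer. Read by fluorescence at 525/598 nm after NaOH stop.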

[15] = qHTS for compounds that reverse cellular toxicity of Amyloid beta (A-beta) peptide in yeast: LOPAC Validation Assay (AID 720559);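 note: plate controls were DMSO for no effect and equimolar ferric chloride plus clioquinol rescue for full effect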
In short: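 Rescue of A-beta toxicity was scored as yeast growth by 600 nm absorbance after 48 hr at 30 C with compound. Normalization used DMSO (negative) and equimolar ferric chloride plus clioquinol (positive).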

[16] = qHTS for Activators of Parkin Expression: LOPAC Validation Assay (NLuc Reporter) (AID 720572;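 note: 0% = DMSO and 100% = positive control compound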)
In short: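 Neuronal cells with a Parkin promoter-driven FLuc/NLuc coincidence reporter were treated 24 h at 37 C in 7-point dose response (LOPAC). NLuc luminescence read after FLuc; signals normalized to DMSO and positive control (100%).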

[17] = qHTS for Activators of Parkin Expression: LOPAC Validation Assay (FLuc Reporter) (AID 720573;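 note: 0% = DMSO and 100% = positive control compounds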)
In short: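 FLuc signal from Parkin-promoter coincidence reporter neuronal cells, normalized to DMSO and positive control (100%). Cells (1,500/well) pre-incubated 24 h, then exposed to LOPAC compounds in 7-point dose response for 24 h at 37 C, 5% CO2.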

Sequence of Nuclear receptor ROR-gamma (Homo sapiens) (P51449 whole entry, looked up): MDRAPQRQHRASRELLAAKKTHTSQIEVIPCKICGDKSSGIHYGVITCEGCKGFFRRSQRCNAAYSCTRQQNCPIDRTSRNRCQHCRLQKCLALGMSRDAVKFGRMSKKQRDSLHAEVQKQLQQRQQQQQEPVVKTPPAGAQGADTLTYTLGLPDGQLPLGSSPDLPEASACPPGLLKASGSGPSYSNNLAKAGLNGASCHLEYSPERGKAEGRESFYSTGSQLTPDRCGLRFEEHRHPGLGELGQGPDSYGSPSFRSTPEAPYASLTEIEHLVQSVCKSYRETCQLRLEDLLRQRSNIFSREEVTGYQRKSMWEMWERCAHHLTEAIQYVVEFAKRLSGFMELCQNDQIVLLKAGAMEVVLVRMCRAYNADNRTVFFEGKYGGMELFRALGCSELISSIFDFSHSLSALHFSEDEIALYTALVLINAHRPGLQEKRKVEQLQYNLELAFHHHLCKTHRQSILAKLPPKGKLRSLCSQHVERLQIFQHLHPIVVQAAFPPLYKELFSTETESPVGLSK
Sequence of Peroxisome proliferator-activated receptor alpha (Homo sapiens) (Q07869 whole entry, looked up, the tested form may be a part): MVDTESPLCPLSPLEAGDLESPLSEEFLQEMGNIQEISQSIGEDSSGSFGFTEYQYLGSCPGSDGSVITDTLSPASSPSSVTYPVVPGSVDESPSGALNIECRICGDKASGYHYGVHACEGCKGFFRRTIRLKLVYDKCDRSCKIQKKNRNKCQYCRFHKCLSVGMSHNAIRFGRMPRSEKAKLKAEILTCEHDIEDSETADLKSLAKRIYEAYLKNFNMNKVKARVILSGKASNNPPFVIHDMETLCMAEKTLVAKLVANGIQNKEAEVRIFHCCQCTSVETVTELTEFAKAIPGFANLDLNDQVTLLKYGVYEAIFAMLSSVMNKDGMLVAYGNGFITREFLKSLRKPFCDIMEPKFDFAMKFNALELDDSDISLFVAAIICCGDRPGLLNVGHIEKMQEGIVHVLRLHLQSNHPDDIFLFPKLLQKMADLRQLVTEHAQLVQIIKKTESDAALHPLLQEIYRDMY
Sequence of Tumor necrosis factor (Homo sapiens) (P01375 whole entry, looked up): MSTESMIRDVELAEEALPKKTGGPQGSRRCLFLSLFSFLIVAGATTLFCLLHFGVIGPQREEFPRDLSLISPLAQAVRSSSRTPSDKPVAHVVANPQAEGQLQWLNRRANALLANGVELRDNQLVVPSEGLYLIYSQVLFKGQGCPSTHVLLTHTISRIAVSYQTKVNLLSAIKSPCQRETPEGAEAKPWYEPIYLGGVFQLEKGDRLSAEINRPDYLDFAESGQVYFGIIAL
Sequence of Arylsulfatase A (Homo sapiens) (P15289 whole entry, looked up): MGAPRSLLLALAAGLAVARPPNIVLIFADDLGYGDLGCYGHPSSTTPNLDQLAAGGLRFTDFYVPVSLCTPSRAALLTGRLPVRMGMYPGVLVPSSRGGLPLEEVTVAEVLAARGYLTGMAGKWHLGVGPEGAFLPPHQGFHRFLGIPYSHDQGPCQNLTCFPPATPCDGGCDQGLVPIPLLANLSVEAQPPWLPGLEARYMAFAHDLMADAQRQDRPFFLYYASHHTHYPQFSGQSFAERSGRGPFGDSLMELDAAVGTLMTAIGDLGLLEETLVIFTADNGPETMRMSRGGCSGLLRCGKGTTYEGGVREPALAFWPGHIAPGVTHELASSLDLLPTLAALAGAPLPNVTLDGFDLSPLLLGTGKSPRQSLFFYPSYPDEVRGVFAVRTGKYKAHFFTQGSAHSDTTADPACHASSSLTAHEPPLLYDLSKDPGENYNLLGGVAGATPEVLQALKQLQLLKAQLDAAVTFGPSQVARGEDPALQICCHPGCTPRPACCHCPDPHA

CCC(C)(C)c1ccc(O)cc1
inactive: Potency [1] | activation [2] 0.115% and -4.79% | activation [3] -2.14% and 1.1% | outcome [4] | activation [5] 0.262% and -0.822% | max response [6] 5.88% and -1.73% | Potency [7] | outcome [8] | outcome [9] | max response [10] -17% and -1.76%

O=C(O)c1cc(O)c(O)c(O)c1
active: Potency [1] 4.22 µM

COC(=O)C(c1ccccc1)C1CCCCN1 (centres undefined)
inactive: activation [2] -1.5% and -3.75% | activation [3] 0.137% and 0.745% | Potency [11] | Potency [12] | outcome [4] | outcome [13] | activation [5] 0.112% and -0.732% | max response [6] -1.82% and 0.192% | Potency [7] | outcome [8] | outcome [9] | max response [10] 3.62% and -0.896%

Nc1ccccc1
inactive: Potency [1] | activation [2] 1.3% | outcome [4] | outcome [13] | max response [6] 7.46% | Potency [7] | outcome [8] | outcome [9] | max response [10] -9.58%

CCCCCCCCCCCCCCCC(=O)OC(C)C
active: Potency [1] 54.5 µM

C[C@]1(O)CC[C@H]2[C@@H]3CCC4=CC(=O)CC[C@]4(C)[C@@]3(F)[C@@H](O)C[C@@]21C
inactive: activation [2] -1.51% | activation [3] -0.7% | Potency [11] | Potency [12] | outcome [4] | outcome [13] | activation [5] 0.165% | max response [6] 3% | outcome [8] | outcome [9] | max response [10] -5.41%

CC(C)c1cccc(C(C)C)c1O
inactive: Potency [1] | activation [2] 0.635% | activation [3] 1.44% | Potency [11] | Potency [12] | outcome [4] | activation [5] 0.116% | max response [6] -5.67% | Potency [7] | outcome [14] | outcome [15] | outcome [16] | outcome [17] | outcome [8] | outcome [9] | max response [10] -3.43%

[N-]=[N+]=CC(=O)OC[C@H](N)C(=O)O
inactive: Potency [1] | activation [2] -0.27% | activation [3] -0.449% | max response [6] 0.305% | outcome [8] | max response [10] -15%

CC(=O)N1CCN(c2ccc(OC[C@H]3CO[C@](Cn4ccnc4)(c4ccc(Cl)cc4Cl)O3)cc2)CC1
inactive: outcome [15]
active: Potency [1] 30.6 µM

O=C1c2ccccc2C(=O)C1C(=O)C(c1ccccc1)c1ccccc1
inactive: activation [2] 23.1% | activation [3] -1.82% | activation [5] 5.81% | max response [6] -1.83% | outcome [8] | max response [10] -16.2%
active: Potency [1] 61.1 µM

COc1cc(OC)c(OC)cc1C=O
inactive: Potency [1] | activation [2] -3.74% | activation [3] 2% | Potency [11] | Potency [12] | outcome [4] | max response [6] 0.405% | Potency [7] | outcome [8] | outcome [9] | max response [10] 3.08%

Oc1ccccc1
inactive and 1000 µM (active): Potency [1]

CCCC(C)(COC(N)=O)COC(N)=O
inactive: Potency [1] | activation [2] 1.72% and -1.16% | activation [3] 0.11% and -1.2% | Potency [11] | Potency [12] | outcome [4] | activation [5] 1.18% and -0.314% | max response [6] -0.626% and -5.23% | Potency [7] | outcome [8] | outcome [9] | max response [10] 2.78% and -4.68%

Clc1ccc(C(c2ccc(Cl)cc2)C(Cl)(Cl)Cl)cc1
inactive: activation [2] 2.65% | activation [3] 2.81% | Potency [11] | Potency [12] | outcome [4] | activation [5] 0.0892% and -0.298% | max response [6] 4.34% and 1.18% | outcome [8] | max response [10] -18.5% and -23.5%
active: Potency [1] 66.8 µM
